Consider 17 compounds from PubChem BioAssay AID1004 (SRMLSC, 2008).

Calls of active or inactive are those of the source.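 How the source made its calls: active means viability at 10 µM of 29.74% or lower, 3 SD below the compound median; inactive means the rest.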

The experiment in a line: viability of HCT116 lacking mutant beta-catenin – cell-based, DP diverse set, validation, pilot screen (AID 1004). As to conditions: HCT116 (mutant beta-catenin deleted) viability, CellTiter-Glo, 60 h; at 10 µM; hits give low values. For orientation: ATP-based viability assays read luminescence as a measure of living cells.
As usually defined, the viability is a read-out of living cells in per cent, often relative to untreated cells. As to `C[C@@H]1C[C@@H]([C@@H](C)CC2CC(=O)NC(=O)C2)C(=O)[C@@H](C)C1`, the viability is 27.8% (active).

In the case of `O=c1[nH]cnc2ccccc12`, the viability was 98.6% (inactive).

Regarding `O=C(O)c1cc([N+](=O)[O-])ccc1NCCCc1ccccc1`, the viability was 99.6% (inactive).

In the case of `COc1ccc(C2CNC(=O)C2)cc1OC1CCCC1` (configuration not stated), the viability was 99.4% (inactive).

`Nc1c2c(nc3ccccc13)CCCC2`: the viability was 99.8% (inactive).

Consider `O=C(c1ccccc1)c1ccccc1`, for which the viability is 97.8% (inactive).

With `c1ccc2nc3ccccc3cc2c1`, the viability is 100% (inactive).

For `COc1cc(Cc2cnc(N)nc2N)cc(OC)c1OC`, the viability was 94.7% (inactive).

On to `COC(=O)CCc1c(C)[nH]c(C(=O)OCc2ccccc2)c1C`, for which the viability was 100% (inactive).

Take `CN=C(NC#N)NCCSCc1nc[nH]c1C`: the viability is 98.3% (inactive).

For the compound `C[C@@H]1CC[C@]2(C(=O)O)CC[C@]3(C)C(=CCC4[C@@]5(C)C[C@@H](O)[C@H](O)[C@@](C)(CO)C5[C@H](O)C[C@]43C)C2[C@H]1C` (some centres not stated), the viability is 95.4% (inactive).

On to `CCCCCCCCCCCCCCCC(=O)OCC(O)C1OC(=O)C(O)=C1O` (configuration not stated), for which the viability is 100% (inactive).

Turning to `NC(=O)c1cccc(N)c1`, the viability is 108% (inactive).

With `O=C(c1ccc(OCCN2CCCCC2)cc1)c1c(-c2ccc(O)cc2)sc2cc(O)ccc12`, the viability is 86.1% (inactive).

Take `COc1cccc2c1C(=O)c1c(O)c3c(c(O)c1C2=O)C[C@@](O)(C(=O)CO)C[C@@H]3OC1C[C@@H](N)[C@H](O)[C@H](C)O1` (some centres not stated): the viability is 27.4% (active).

Turning to `C=C(C)[C@H]1CC=C(CO)CC1`, the viability is 99.5% (inactive).

`Cn1cnc2c(NCc3ccccc3)nc(NCCO)nc21`: the viability was 103% (inactive).
